Reference: article PMC4336329 (PLoS ONE, 2015)
In all, about 310,000 compounds went through this assay and about 14,000 (4.5%) showed an effect of 50% or more. The effect is printed as a negative number. This is one part of a sample in which strong results are shown more often than they occur.

target: human ether-à-go-go-related gene (hERG) potassium channel (human, UniProt Q12809); test: primary screen, population patch clamp on CHO cells stably expressing hERG; higher = less effect of the substance
Sequence (Q12809 whole entry, looked up): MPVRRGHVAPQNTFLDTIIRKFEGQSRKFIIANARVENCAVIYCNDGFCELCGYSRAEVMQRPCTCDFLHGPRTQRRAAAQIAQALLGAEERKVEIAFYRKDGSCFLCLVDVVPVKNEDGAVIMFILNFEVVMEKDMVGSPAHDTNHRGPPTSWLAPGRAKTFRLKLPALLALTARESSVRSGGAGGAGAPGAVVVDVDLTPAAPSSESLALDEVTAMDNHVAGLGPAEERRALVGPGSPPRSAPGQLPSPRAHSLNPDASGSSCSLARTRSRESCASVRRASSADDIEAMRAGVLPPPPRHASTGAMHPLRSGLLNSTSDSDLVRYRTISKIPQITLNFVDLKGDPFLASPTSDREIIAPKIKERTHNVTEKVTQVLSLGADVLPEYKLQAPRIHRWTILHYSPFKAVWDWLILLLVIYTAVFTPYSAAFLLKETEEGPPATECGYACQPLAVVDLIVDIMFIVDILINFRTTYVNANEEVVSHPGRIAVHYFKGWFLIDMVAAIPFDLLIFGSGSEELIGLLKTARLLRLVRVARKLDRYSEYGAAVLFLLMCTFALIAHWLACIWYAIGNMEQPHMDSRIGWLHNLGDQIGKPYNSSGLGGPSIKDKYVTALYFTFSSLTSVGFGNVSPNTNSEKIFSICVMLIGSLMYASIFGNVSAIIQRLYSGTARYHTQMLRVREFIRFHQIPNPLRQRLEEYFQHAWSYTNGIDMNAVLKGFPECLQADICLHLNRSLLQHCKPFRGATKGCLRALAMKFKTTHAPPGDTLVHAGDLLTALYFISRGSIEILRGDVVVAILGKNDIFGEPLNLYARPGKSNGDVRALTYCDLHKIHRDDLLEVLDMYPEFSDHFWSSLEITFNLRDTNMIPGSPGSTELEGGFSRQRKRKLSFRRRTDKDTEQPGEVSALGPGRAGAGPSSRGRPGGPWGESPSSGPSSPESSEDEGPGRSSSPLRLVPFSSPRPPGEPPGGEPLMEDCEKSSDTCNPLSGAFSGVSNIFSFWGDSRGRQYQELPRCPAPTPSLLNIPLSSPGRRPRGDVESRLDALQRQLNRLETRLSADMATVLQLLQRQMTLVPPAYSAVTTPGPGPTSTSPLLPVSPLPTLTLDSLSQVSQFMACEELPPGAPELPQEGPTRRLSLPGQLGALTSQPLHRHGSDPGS
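Also: peak tail current of the secondary pulse compared with the same well before compound.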

First: CCOc1ccc(NC(=S)N2CCC(N(C)CCN3CCOCC3)CC2)cc1
Second: CCCCN(C)C1CCN(C(=S)Nc2ccc(OCC)cc2)CC1
The “hERG current change (%, negative = inhibition) at 10uM” value of the first is higher: -15.9% for the first, -76.7% for the second.

Compared with `CCCCN(C)C1CCN(C(=S)Nc2ccc(OC)cc2)CC1`, `CC(C)CNC(=S)N1CCC(Cc2ccccc2)CC1` is lower in “hERG current change (%, negative = inhibition) at 10uM” value: -26% for the first, -40.1% for the second.

Going from `CC1CCC(N(C)C2CCN(C)CC2)CC1` (stereo not drawn) to `COc1cc2c(cc1OC)CN(c1nc(CN3CCOCC3)nc3sc4c(c13)CCC(C)C4)CC2` (stereo not drawn), the “hERG current change (%, negative = inhibition) at 10uM” value falls from 11.3% to -67.5%.

First: CCCC12CN3CC(C)(CN(C1)C3c1cccs1)C2=O (stereo not drawn)
Second: CCCN1CCN(C(=O)CCS(=O)(=O)c2cc3c(cc2Cl)NC(=O)CO3)CC1
The “hERG current change (%, negative = inhibition) at 10uM” value of the first is higher: -7.68% for the first, -48% for the second.

Compared with `CC(=O)c1ccc(NC(=O)C2CCCC2)cc1`, `CCc1ccc(OCC(=O)NC(=S)Nc2ccc(S(=O)(=O)NC3CCCCC3)cc2)cc1` is higher in “hERG current change (%, negative = inhibition) at 10uM” value: 10.7% for the first, 19.9% for the second.

Compared with `Fc1ccc(OCCCCCCN2CCCC2)cc1`, `Fc1ccc(OCCCCCN2CCCC2)cc1` is higher in “hERG current change (%, negative = inhibition) at 10uM” value: -9.37% for the first, 4.62% for the second.

Going from `Cl.O[Si](CCCN1CCCCC1)(c1ccc(F)cc1)C1CCCCC1` (stereo not drawn) to `Clc1nc(CN2CCCCC2)nc2sc3c(c12)CCCC3`, the “hERG current change (%, negative = inhibition) at 10uM” value rises from -54.3% to -23.1%.

Going from `CCN(CC)C(=O)c1ccc(S(=O)(=O)NCc2cccnc2)cc1` to `CCN(CC)S(=O)(=O)c1ccc(C(=O)OCCNC(=O)c2cccnc2)cc1`, the “hERG current change (%, negative = inhibition) at 10uM” value falls from 13.9% to -2.68%.

Going from `CC1=C(C(=O)OCc2ccccc2)C(c2cccc3ccccc23)NC(=O)N1CCCC(=O)O` (stereo not drawn) to `OCC1(Cc2ccccc2)CCN(Cc2cnc(-c3cccc4ccccc34)nc2)CC1`, the “hERG current change (%, negative = inhibition) at 10uM” value falls from 20.8% to 10.8%.

Going from `O=C1C=C(NCc2ccc3c(c2)OCO3)CC(c2ccccc2)C1` (stereo not drawn) to `COc1ccc(C2CC(=O)C=C(NCc3ccc4c(c3)OCO4)C2)cc1` (stereo not drawn), the “hERG current change (%, negative = inhibition) at 10uM” value rises from -76.9% to -73.1%.

First: O=C1C=C(NCc2ccncc2)CC(c2ccccc2)C1 (stereo not drawn)
Second: Cc1ccc(C2CC(=O)C=C(NCc3ccccc3)C2)cc1 (stereo not drawn)
The “hERG current change (%, negative = inhibition) at 10uM” value of the first is lower: -70.7% for the first, -38.8% for the second.

Compared with `COc1ccc(C2CC(=O)C=C(NCC3CCCO3)C2)cc1` (stereo not drawn), `COc1ccc(C2CC(=O)C=C(NCCC(C)C)C2)cc1` (stereo not drawn) is lower in “hERG current change (%, negative = inhibition) at 10uM” value: -9.1% for the first, -73.2% for the second.

Going from `COc1ccc2cc(C3=CC(=O)C[C@H](c4ccc5c(c4)OCO5)C3)ccc2c1` to `COc1ccc([C@H]2CC(=O)C=C(c3ccc4c(c3)OCO4)C2)cc1`, the “hERG current change (%, negative = inhibition) at 10uM” value falls from 17.3% to -22.9%.

First: O=C1C=C(c2ccccc2)C[C@@H](c2ccc3c(c2)OCO3)C1
Second: Cc1cc(C(=O)NCc2ccc3c(c2)OCO3)n(-c2ccccc2)n1
The “hERG current change (%, negative = inhibition) at 10uM” value of the first is higher: -4.15% for the first, -14.8% for the second.

Going from `O=C1C=C(Nc2ccccc2)CC(c2ccccc2)C1` (stereo not drawn) to `O=C1C=C(NNC(=O)c2ccncc2)CC(c2ccccc2)C1` (stereo not drawn), the “hERG current change (%, negative = inhibition) at 10uM” value falls from 9.51% to -1.64%.

Compared with `CC(C)CCNC1=CC(=O)CC(c2ccccc2)C1` (stereo not drawn), `CC(C)C(=O)N1CCC(Cc2ccccc2)CC1` is higher in “hERG current change (%, negative = inhibition) at 10uM” value: -33.2% for the first, 4.6% for the second.

First: O=C(N/N=C\c1ccco1)Nc1cccc(Cl)c1
Second: CCn1c(SCC(=O)N/N=C/c2ccc(O)c(OC)c2)nc2ccccc21
The “hERG current change (%, negative = inhibition) at 10uM” value of the first is lower: -5.83% for the first, 2.36% for the second.

Compared with `CC1CCCCC1NC(=O)CCCn1c(=S)[nH]c2ccsc2c1=O` (stereo not drawn), `CNC(=O)/C(C#N)=C/c1c(N2CC(C)OC(C)C2)nc2ccccn2c1=O` (stereo not drawn) is lower in “hERG current change (%, negative = inhibition) at 10uM” value: 12.9% for the first, 1.43% for the second.

Compared with `C=CCn1c(SCC(=O)NNC(=S)Nc2ccccc2)nnc1-c1ccccc1`, `Cc1ccccc1CSc1nccn1-c1ccccc1` is lower in “hERG current change (%, negative = inhibition) at 10uM” value: 15.9% for the first, -8.94% for the second.

First: Cc1cc([N+](=O)[O-])ccc1NC(=O)CSc1nncn1-c1ccccn1
Second: COc1cccc(-c2ccc3nnc(SCC(=O)N4CCCC4)n3n2)c1
The “hERG current change (%, negative = inhibition) at 10uM” value of the first is lower: -28.1% for the first, -17.1% for the second.

Going from `NC(=O)c1cccnc1OCC(F)(F)F` to `Cc1c(C(=O)NCCSCc2cccc(C(F)(F)F)c2)cnn1-c1ccc(Cl)cc1`, the “hERG current change (%, negative = inhibition) at 10uM” value falls from 2.21% to -30.6%.

Going from `CCOc1ccc(NC(=O)CN(C)S(=O)(=O)c2ccc3c(c2)CCC(=O)N3)cc1` to `Cc1ccccc1CN(c1ccc(C(=O)N/N=C/c2ccc(OCC(N)=O)cc2)cc1)S(C)(=O)=O`, the “hERG current change (%, negative = inhibition) at 10uM” value rises from -41.3% to 5.85%.

Compared with `Cc1c(C(=O)NCCSCc2cccc(C(F)(F)F)c2)cnn1-c1ccc(F)cc1`, `Cc1c(C(=O)NCCSCc2ccc(F)cc2)cnn1-c1ccc(Cl)cc1` is higher in “hERG current change (%, negative = inhibition) at 10uM” value: -64.6% for the first, -34.6% for the second.

`CC(C)CCNC(=O)CN(Cc1cccs1)C(=O)CCC(=O)Nc1nccs1` and `CCOC(=O)Cc1csc(NC(=O)c2cc(OC)cc(OC)c2)n1` are the same in “hERG current change (%, negative = inhibition) at 10uM” value: -10.6% for the first, -10.6% for the second.

First: COCCNc1c2c(c(C#N)c3nc4ccccc4n13)CCCC2
Second: N#Cc1c2c(c(NCCOCCO)n3c1nc1ccccc13)CCCC2
The “hERG current change (%, negative = inhibition) at 10uM” value of the first is higher: -44.1% for the first, -63.3% for the second.

Going from `CC(=O)c1ccc(Nc2c3c(c(C#N)c4nc5ccccc5n24)CCC3)cc1` to `N#Cc1c2c(c(Nc3ccc(O)cc3)n3c1nc1ccccc13)CCC2`, the “hERG current change (%, negative = inhibition) at 10uM” value rises from -73.2% to 5.51%.

First: CN(C)CCNc1c2c(c(C#N)c3nc4ccccc4n13)CCCC2
Second: N#Cc1c2c(c(Nc3ccccc3)n3c1nc1ccccc13)CCC2
The “hERG current change (%, negative = inhibition) at 10uM” value of the first is lower: -23.5% for the first, 19.5% for the second.

Going from `CCOC(=O)N1CCN(S(=O)(=O)Cc2ccccc2)CC1` to `CCC(C)[C@H](NC(=O)N1CCC(Cc2ccccc2)CC1)C(=O)O` (stereo partly drawn), the “hERG current change (%, negative = inhibition) at 10uM” value falls from 15.5% to 15.2%.

First: Cc1ccc(S(=O)(=O)Nc2cc(C)c(O)c(Sc3n[nH]c(C)n3)c2)cc1
Second: CCOC(=O)c1nn(-c2ccc(C)cc2)c2nc(Nc3ccccc3)cc(=O)n12
The “hERG current change (%, negative = inhibition) at 10uM” value of the first is lower: 2.79% for the first, 21.9% for the second.

First: O=C(Cn1cc(C(=O)COc2ccccc2)c2ccccc21)NCc1ccco1
Second: COc1ccc(N(C(=O)Cn2nnc3ccccc32)C(C(=O)NCc2ccco2)c2cccnc2)cc1 (stereo not drawn)
The “hERG current change (%, negative = inhibition) at 10uM” value of the first is lower: -0.105% for the first, 9.77% for the second.

Compared with `Cc1sc2nc(CN3CCCCC3)nc(Cl)c2c1C`, `Clc1nc(CN2CCCCC2)nc2sc3c(c12)CCC3` is lower in “hERG current change (%, negative = inhibition) at 10uM” value: -24.5% for the first, -33.6% for the second.

First: COc1cc2c(cc1OC)CN(c1nc(CN3CCOCC3)nc3sc4c(c13)CCCC4)CC2
Second: COc1cc2c(cc1OC)CN(c1nc(CN3CCCCC3)nc3sc4c(c13)CCCC4)CC2
The “hERG current change (%, negative = inhibition) at 10uM” value of the first is higher: -73.6% for the first, -81.2% for the second.

Compared with `Cc1cccc(Oc2nc(CN3CCOCC3)nc3sc4c(c23)CCCC4)c1`, `COc1cccc(Nc2nc(CN3CCOCC3)nc3sc4c(c23)CCCC4)c1` is lower in “hERG current change (%, negative = inhibition) at 10uM” value: -29.7% for the first, -53.1% for the second.

Compared with `Cc1cc(S(=O)(=O)Nc2nc(CN3CCOCC3)nc3sc4c(c23)CCCC4)ccc1F`, `O=S(=O)(Nc1nc(CN2CCOCC2)nc2sc3c(c12)CCCC3)c1cc(F)ccc1F` is lower in “hERG current change (%, negative = inhibition) at 10uM” value: -17.2% for the first, -34.9% for the second.

First: c1nc(N2CCOCC2)c2c3c(sc2n1)CCCC3
Second: Clc1nc(CN2CCOCC2)nc2sc3c(c12)CCC3
The “hERG current change (%, negative = inhibition) at 10uM” value of the first is lower: -7.14% for the first, 14.5% for the second.

Compared with `CC1CCc2c(sc3nc(CN4CCOCC4)nc(N4CCc5ccccc5C4)c23)C1` (stereo not drawn), `c1ccc2c(c1)CCN(c1nc(CN3CCOCC3)nc3sc4c(c13)CCCC4)C2` is lower in “hERG current change (%, negative = inhibition) at 10uM” value: -8.23% for the first, -60.2% for the second.

First: Cc1ccc(Oc2nc(CN3CCOCC3)nc3sc4c(c23)CCC(C)C4)cc1C (stereo not drawn)
Second: CCNc1nc(CN2CCOCC2)nc2sc3c(c12)CCC3
The “hERG current change (%, negative = inhibition) at 10uM” value of the first is higher: 7.99% for the first, -7.54% for the second.

First: COc1cc2c(cc1OC)CN(c1nc(CN3CCCC3)nc3sc(C)c(C)c13)CC2
Second: COc1cc2c(cc1OC)CN(c1ccc(C(F)(F)F)cn1)CC2
The “hERG current change (%, negative = inhibition) at 10uM” value of the first is lower: -75.6% for the first, 15.9% for the second.

Going from `O=c1[nH]c(=O)n(Cc2ccccc2)c(O)c1/C=N/Nc1c(F)c(F)c(F)c(F)c1F` to `O=C(O)c1cccc(CN2C(=O)CSC2=O)c1`, the “hERG current change (%, negative = inhibition) at 10uM” value rises from 3.83% to 19.4%.

Going from `COc1ccc(-c2csc(N)n2)cc1` to `COc1ccc(CC2(CO)CCN(Cc3cc4ccccc4o3)CC2)cc1`, the “hERG current change (%, negative = inhibition) at 10uM” value falls from -6.71% to -52.2%.

Compared with `CO/N=C/c1cccn1-c1nccc(N(C)C)c1C#N`, `COc1ccc(CN2CCN(Cc3cc4ccccc4o3)CC2CCO)cc1C` (stereo not drawn) is lower in “hERG current change (%, negative = inhibition) at 10uM” value: -2.01% for the first, -40.4% for the second.

Compared with `COc1ccc(S(=O)(=O)NCC2CCCN(C(=O)CCC(F)(F)F)C2)cc1` (stereo not drawn), `CC(C)[C@H](NC(=O)N1CCC(Cc2ccccc2)CC1)C(=O)O` is higher in “hERG current change (%, negative = inhibition) at 10uM” value: 2.06% for the first, 6.12% for the second.

First: CC(C(O)c1ccc(O)cc1)N1CCC(Cc2ccccc2)CC1.O.O=C(O)C(O)C(O)C(=O)O (stereo not drawn)
Second: CC(C(O)c1ccc(O)cc1)N1CCC(Cc2ccccc2)CC1.O=C(O)C(O)C(O)C(=O)O (stereo not drawn)
The “hERG current change (%, negative = inhibition) at 10uM” value of the first is higher: -65.4% for the first, -71.4% for the second.

First: CC(C)NC(=S)N1CCC(Cc2ccccc2)CC1
Second: C[C@H](NC(=O)N1CCC(Cc2ccccc2)CC1)C(=O)O
The “hERG current change (%, negative = inhibition) at 10uM” value of the first is lower: -2.26% for the first, 15.5% for the second.

Going from `C[C@@H](CN1CCC(Cc2ccccc2)CC1)[C@@H](O)c1ccc(O)cc1.Cl` to `OCC1(Cc2ccccc2)CCN(Cc2cc3ccccc3o2)CC1`, the “hERG current change (%, negative = inhibition) at 10uM” value rises from -71.3% to -51.7%.
